Measurements as given in the supplement of paper PMC11732987, “Enantioselective OTUD7B fragment discovery through chemoproteomics screening and high-throughput optimisation” (Communications Chemistry, 2025).

What was measured:
Assay in all cases: log2 ratio of Biotin-Ahx-Ub-VS probe labelling (fragment/DMSO); higher = less target engagement (more negative = stronger competition), active = hit call of the paper (q ≤ 0.05, log2 ratio ≤ -1)
Details in all cases: compound concentration: 200 uM; treatment time: 3 h
USP9X = USP9X (UniProt Q93008)
How it was run: (§1)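 HEK293T lysate (495 µg per sample, in Tris/CHAPS/IGEPAL buffer with protease inhibitors) was exposed in triplicate for 3 h to fragment at 200 µM or to vehicle, then to Biotin-Ahx-Ub-VS at 0.5 µM final for 1 h. Labelled DUBs were enriched on NeutrAvidin, digested with LysC and trypsin, and analysed by diaPASEF LC-MS/MS. Spectronaut label-free quantities were normalised to the global median, and values are average log2 ratios of fragment over vehicle from an unpaired t-test. Only proteins with ≥2 unique peptides were used.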

UniProt O00487 = target: UniProt O00487
How it was run: as §1

UniProt O00507 = target: UniProt O00507
How it was run: as §1

UniProt P51784 = target: UniProt P51784
How it was run: as §1

UniProt Q5T2D3 = target: T1, UniProt Q5T2D3
T1 sequence (whole entry): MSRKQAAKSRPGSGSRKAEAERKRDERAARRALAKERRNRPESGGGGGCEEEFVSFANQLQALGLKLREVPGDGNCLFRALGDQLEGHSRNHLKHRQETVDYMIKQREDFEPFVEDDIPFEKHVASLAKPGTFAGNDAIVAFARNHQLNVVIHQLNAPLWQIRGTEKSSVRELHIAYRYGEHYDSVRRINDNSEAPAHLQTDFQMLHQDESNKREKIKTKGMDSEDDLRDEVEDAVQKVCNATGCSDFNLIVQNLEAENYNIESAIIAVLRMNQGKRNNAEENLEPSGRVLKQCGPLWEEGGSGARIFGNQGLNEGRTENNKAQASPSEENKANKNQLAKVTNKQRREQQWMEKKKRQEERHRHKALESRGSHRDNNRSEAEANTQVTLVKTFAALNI
How it was run: as §1

UniProt Q8TE49 = target: T2, UniProt Q8TE49
T2 sequence (whole entry): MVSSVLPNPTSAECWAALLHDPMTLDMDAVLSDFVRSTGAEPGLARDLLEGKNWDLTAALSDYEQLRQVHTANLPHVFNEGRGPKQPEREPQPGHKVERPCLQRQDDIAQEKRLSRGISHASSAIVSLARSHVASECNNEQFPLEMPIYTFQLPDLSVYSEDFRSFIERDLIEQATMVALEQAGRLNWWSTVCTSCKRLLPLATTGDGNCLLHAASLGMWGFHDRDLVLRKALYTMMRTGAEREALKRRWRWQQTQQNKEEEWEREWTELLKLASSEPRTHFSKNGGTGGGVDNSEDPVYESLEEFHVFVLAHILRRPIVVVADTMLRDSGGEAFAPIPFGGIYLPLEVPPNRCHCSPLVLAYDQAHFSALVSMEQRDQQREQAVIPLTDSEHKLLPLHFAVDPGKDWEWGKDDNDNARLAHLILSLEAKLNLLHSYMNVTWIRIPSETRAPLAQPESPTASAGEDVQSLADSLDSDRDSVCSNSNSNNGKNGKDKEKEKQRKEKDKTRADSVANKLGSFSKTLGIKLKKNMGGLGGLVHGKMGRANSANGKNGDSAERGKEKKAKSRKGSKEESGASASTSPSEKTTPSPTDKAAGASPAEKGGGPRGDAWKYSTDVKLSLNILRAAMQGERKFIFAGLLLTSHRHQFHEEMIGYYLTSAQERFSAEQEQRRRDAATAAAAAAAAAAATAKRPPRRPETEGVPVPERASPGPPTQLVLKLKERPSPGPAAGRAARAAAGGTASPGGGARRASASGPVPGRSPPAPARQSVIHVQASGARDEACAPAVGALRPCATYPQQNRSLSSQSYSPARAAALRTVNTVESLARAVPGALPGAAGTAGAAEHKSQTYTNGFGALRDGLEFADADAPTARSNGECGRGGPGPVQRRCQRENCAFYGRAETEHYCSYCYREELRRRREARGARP
How it was run: as §1

UniProt Q9P2H5 = target: T3, UniProt Q9P2H5
T3 sequence (whole entry): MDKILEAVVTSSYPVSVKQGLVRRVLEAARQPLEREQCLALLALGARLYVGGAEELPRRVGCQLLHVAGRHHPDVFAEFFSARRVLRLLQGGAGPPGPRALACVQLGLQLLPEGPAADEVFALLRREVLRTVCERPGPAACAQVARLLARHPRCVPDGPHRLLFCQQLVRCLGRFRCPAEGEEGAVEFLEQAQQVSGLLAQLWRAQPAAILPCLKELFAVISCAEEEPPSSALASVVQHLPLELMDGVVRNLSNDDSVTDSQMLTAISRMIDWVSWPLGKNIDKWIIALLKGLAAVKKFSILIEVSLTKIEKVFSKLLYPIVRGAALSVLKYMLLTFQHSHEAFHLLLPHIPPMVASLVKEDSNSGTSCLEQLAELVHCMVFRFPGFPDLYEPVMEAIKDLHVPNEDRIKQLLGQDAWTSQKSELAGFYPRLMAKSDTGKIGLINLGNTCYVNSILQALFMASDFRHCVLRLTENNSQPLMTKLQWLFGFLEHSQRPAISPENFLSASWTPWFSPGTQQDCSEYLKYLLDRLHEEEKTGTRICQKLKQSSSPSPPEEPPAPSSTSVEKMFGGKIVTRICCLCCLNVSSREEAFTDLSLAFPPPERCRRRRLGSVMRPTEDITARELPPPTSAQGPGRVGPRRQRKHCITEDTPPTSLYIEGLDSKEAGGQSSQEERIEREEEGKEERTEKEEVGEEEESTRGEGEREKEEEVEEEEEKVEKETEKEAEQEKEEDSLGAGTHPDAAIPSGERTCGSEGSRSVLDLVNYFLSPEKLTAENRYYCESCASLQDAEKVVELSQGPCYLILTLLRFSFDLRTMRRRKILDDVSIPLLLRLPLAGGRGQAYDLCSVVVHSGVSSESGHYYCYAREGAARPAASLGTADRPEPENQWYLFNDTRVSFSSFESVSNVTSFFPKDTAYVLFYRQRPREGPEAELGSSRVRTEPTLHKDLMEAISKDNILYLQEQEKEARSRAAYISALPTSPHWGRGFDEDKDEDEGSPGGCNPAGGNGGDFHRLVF
How it was run: as §1

UniProt Q9UGI0 = target: T4, UniProt Q9UGI0
T4 sequence (whole entry): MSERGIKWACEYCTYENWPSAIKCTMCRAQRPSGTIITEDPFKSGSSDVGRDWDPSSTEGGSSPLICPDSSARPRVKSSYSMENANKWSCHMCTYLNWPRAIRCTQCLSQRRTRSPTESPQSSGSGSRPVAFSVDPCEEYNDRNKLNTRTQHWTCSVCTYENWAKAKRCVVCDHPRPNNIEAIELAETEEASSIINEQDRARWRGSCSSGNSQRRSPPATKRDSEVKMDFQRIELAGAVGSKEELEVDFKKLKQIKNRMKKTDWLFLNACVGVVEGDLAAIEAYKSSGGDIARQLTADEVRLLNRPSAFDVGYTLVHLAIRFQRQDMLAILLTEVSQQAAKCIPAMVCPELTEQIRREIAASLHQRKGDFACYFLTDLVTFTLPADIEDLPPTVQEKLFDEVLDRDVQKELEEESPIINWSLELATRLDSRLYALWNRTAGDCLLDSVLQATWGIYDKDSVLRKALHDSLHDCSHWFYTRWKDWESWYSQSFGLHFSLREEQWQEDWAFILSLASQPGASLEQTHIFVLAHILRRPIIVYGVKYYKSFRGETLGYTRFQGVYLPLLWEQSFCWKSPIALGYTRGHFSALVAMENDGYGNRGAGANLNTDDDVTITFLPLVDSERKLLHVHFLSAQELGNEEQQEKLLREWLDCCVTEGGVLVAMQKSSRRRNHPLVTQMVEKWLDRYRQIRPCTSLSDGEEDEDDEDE
How it was run: as §1

YOD1 = target: T5, YOD1 (UniProt Q5VVQ6)
T5 sequence (whole entry): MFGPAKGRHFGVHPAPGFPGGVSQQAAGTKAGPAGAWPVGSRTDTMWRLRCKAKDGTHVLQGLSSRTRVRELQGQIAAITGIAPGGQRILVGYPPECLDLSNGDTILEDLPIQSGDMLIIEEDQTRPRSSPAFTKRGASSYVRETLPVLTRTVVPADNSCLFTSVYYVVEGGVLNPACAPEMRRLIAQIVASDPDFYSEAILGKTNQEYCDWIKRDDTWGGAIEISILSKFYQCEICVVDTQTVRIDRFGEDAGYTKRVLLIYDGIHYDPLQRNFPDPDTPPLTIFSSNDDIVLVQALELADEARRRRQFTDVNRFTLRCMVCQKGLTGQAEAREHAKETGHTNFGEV
How it was run: as §1

Measured: log2 ratio of Biotin-Ahx-Ub-VS probe labelling

UniProt O00487, sequence (O00487 whole entry): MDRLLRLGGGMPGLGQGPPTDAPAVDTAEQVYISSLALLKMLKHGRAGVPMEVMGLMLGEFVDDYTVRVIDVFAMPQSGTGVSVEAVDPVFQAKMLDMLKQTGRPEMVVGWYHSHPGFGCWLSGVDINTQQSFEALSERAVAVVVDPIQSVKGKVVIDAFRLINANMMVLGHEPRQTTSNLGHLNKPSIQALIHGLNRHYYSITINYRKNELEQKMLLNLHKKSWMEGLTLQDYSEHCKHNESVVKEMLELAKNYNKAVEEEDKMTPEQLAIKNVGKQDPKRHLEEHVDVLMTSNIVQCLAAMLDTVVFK
UniProt P51784, sequence (P51784 whole entry): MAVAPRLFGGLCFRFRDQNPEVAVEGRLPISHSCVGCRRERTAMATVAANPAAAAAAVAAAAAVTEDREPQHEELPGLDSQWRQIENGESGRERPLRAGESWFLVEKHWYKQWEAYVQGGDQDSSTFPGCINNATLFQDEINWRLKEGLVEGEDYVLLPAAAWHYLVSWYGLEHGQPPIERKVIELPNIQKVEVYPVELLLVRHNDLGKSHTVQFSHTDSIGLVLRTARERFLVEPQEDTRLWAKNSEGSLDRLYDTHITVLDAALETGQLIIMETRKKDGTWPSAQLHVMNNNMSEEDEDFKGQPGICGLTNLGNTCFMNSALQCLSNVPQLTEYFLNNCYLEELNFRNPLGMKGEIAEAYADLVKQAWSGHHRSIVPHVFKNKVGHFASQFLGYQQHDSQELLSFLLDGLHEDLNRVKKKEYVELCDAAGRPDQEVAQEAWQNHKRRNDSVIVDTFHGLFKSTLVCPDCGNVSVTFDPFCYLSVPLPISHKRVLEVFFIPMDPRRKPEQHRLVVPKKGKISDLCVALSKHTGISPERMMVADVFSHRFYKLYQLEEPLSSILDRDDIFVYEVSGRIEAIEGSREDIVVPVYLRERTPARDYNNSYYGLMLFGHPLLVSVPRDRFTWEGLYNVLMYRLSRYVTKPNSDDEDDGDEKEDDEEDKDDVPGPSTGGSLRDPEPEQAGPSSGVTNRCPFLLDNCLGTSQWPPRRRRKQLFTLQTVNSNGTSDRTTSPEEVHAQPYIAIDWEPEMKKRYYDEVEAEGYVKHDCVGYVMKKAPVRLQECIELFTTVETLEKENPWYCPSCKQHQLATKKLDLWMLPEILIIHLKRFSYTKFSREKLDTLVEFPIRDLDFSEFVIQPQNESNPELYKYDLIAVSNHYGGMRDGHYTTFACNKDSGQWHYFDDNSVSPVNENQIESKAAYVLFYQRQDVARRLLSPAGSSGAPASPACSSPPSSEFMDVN
USP9X, sequence (Q93008 whole entry, the tested form may be a part): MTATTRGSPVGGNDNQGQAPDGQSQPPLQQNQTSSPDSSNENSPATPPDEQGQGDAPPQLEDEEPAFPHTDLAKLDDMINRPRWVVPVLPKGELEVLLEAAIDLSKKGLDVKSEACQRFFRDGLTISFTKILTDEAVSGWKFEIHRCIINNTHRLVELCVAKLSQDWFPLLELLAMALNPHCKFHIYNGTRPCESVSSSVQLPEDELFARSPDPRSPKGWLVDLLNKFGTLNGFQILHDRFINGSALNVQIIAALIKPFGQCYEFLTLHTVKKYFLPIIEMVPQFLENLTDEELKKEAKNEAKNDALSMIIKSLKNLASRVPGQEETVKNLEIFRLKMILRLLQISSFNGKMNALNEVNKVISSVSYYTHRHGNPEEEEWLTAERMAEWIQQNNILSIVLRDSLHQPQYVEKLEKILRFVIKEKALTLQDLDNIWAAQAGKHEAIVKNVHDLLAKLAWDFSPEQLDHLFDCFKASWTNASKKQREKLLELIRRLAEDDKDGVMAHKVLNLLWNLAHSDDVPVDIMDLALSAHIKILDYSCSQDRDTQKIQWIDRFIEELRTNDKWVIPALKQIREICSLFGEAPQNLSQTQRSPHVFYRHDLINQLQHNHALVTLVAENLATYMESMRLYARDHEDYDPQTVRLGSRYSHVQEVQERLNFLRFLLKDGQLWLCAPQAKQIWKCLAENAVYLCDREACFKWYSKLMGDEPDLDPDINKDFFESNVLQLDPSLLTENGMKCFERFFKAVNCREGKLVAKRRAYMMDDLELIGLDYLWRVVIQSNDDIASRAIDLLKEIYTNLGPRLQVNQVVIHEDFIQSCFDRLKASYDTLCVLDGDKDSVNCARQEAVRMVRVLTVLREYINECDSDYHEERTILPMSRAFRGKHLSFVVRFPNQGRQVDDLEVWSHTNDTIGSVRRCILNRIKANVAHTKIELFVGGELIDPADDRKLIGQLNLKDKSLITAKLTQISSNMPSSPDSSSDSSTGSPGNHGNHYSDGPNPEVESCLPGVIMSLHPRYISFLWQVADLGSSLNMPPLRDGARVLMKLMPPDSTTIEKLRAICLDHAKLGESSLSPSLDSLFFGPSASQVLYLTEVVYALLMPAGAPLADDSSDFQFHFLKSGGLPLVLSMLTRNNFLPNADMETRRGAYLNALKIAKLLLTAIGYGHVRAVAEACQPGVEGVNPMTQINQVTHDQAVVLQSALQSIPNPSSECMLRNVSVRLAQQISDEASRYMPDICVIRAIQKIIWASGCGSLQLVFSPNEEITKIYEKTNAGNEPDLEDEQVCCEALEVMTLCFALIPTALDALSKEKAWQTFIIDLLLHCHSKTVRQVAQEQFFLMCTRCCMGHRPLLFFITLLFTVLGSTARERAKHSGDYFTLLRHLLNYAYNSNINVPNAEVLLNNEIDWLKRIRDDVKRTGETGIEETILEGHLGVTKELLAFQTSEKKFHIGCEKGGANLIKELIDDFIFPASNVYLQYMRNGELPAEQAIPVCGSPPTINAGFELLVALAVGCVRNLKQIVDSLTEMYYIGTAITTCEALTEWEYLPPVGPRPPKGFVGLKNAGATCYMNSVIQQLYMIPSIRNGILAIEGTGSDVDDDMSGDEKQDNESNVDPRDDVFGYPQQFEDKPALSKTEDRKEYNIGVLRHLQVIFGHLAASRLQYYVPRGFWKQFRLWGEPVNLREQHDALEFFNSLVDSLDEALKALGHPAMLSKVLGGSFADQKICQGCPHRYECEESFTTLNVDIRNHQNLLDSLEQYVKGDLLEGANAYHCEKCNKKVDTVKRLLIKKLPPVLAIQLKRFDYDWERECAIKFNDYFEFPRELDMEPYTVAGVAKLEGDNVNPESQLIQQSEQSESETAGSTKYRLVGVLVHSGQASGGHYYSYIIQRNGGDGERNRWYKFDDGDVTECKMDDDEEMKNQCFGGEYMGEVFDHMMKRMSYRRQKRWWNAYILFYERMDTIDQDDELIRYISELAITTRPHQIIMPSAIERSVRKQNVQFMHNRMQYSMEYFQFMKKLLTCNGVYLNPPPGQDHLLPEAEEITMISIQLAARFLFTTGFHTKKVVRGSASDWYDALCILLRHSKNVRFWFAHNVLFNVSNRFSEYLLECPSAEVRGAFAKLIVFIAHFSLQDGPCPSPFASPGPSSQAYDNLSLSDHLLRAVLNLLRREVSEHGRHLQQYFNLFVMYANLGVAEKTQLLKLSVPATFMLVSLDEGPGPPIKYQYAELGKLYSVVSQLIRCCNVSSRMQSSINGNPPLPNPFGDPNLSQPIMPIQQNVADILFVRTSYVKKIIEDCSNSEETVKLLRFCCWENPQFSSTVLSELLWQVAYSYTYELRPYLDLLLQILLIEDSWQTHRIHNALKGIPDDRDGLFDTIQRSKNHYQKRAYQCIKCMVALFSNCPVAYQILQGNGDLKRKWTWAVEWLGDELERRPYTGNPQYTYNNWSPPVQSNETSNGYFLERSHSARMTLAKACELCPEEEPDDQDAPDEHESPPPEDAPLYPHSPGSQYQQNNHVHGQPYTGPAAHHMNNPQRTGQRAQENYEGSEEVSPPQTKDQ

O=C(CCl)NCCc1ccc2c(c1)OCCO2
inactive: USP9X -0.26 | UniProt O00487 -0.093 | UniProt O00507 -0.489 | UniProt P51784 0.0955 | UniProt Q5T2D3 -0.249 | UniProt Q8TE49 -0.327 | UniProt Q9P2H5 -0.0308 | UniProt Q9UGI0 -0.256 | YOD1 -0.414
